Experimental data published in PubChem BioAssay.
Inconclusive results are not listed. Calls of active or inactive are those of the source.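 The calls were made as follows, unless noted: active = growth inhibition above 25% in both replicates, a cutoff set 3 SD above the mean; inconclusive = above 25% in only one replicate; inactive = the rest.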

Legend:
[1] = reducers of endogenous Her2 protein level, primary screen, SKBR3 breast tumor cells, AlphaScreen, ATP viability (AID 461;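 active = Her2 level under about 52% in both replicate screens, with viability over 70% of control, limit read from the data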;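 as to Her2 level: lower value means less Her2 protein in the cells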;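 as to viability: percent of carrier control wells set as 100% viability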); conditions: 18-24 h, measured here: SKBR3 viability, ATP luminescence, at 10 µM
[2] = target: Receptor tyrosine-protein kinase erbB-2 (Homo sapiens) (UniProt P04626); experiment: as above; conditions: 18-24 h, at 10 µM, stronger effect = lower value
Receptor tyrosine-protein kinase erbB-2 (Homo sapiens), sequence (P04626 whole entry, looked up): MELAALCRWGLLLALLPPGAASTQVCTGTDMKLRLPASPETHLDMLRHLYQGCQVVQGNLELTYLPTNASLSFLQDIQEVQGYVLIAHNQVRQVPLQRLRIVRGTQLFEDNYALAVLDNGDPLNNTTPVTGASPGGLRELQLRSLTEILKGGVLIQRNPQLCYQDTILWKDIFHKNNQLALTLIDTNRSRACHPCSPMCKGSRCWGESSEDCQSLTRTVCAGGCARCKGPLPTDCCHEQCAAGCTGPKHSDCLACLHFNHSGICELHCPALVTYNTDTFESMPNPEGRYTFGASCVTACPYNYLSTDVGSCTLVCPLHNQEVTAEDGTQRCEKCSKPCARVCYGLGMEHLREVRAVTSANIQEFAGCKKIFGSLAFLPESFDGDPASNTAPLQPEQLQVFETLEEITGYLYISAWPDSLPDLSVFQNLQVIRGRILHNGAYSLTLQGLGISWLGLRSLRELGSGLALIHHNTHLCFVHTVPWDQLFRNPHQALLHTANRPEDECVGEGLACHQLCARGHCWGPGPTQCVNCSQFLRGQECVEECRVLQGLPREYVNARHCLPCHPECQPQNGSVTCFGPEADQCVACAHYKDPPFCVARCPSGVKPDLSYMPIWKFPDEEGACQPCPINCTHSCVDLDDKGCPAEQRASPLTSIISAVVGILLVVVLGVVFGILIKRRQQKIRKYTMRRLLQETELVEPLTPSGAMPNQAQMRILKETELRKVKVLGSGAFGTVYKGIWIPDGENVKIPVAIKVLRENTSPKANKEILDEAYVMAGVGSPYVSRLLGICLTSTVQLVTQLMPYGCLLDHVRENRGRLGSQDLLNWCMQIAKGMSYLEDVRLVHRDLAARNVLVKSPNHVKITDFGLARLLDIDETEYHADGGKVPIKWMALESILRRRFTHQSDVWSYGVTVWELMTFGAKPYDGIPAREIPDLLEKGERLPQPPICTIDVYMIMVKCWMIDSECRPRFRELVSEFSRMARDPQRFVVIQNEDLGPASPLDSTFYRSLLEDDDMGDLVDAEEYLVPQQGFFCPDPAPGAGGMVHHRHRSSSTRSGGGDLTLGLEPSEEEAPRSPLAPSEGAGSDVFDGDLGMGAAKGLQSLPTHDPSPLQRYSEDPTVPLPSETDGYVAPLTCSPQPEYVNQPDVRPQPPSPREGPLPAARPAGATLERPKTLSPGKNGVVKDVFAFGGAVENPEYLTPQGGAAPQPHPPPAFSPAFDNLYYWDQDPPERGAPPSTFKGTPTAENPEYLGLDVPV

[3] = SK-BR-3 cell growth inhibitors, pilot screen, 24 h, human (AID 572;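 active = viability at or below 10% of carrier control in both of two separate runs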;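 also: compound exposure lasted between 18 and 24 h rather than exactly 24 h; 100% = carrier-treated control wells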); conditions: SK-BR-3 viability, CellTiter-Glo luminescence, at 10 µM, stronger effect = lower value
[4] = HUVEC growth inhibition – cell-based, human, primary screen (AID 575;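 active = viability at or below 30% in both replicate assays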;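 also: 100% = median of untreated cell wells with 0.1% DMSO on each plate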); conditions: HUVEC proliferation, CellTiter-Glo luminescence, 72 h; at 10 µM; stronger effect = lower value
[5] = growth inhibitors of H69AR lung tumor, primary screen, human, duplicate replicates (AID 580;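 active = viability at or under a set limit in both replicates, limit being median viability minus 3 SD, cut at about 48% in these data, passing the limit was not always enough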;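 also: 100% = mean luminescence of untreated wells and 0% = no signal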); conditions: H69AR lung tumor cells viability, ATP luminescence, 72 h; at 10 µM; stronger effect = lower value
[6] = reversal of MRP1-mediated doxorubicin resistance, pilot screen, H69AR cells, doxorubicin co-treatment (AID 601;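 active = viability loss from added drug above about 55%, and viability with drug at most 40%, in both replicates, limit read from the data, passing the limit was not always enough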); conditions: CellTiter-Glo, 72 h, at 10 µM; for differential viability (reversal): stronger effect = higher value
[7] = 384-well plate pilot, post-Golgi transport modulator project, inhibition of yeast transport mutant growth (AID 636; in the data active = inhibition above about 31%); conditions: absorbance 615 nm, about 18 h, stronger effect = higher value
[8] = growth suppression of yeast trafficking mutant, preliminary HTS, modulators of trafficking downstream of Golgi apparatus project, 1536-format plate, OD 615 nm (AID 637; in the data active = inhibition above about 30%); conditions: yeast transport mutant growth, absorbance 615 nm, 18 h; stronger effect = higher value
[9] = OD615 S. cerevisiae growth inhibition, permissive medium, pilot counter-assay, permissive growth control for S. cerevisiae lifespan shortening project (AID 705); conditions: OD615, 24 h, at 10 µM, stronger effect = higher value
[10] = Restrictive medium S. cerevisiae growth inhibition, OD615, pilot screen of yeast lifespan reduction project, restrictive growth control (AID 706;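 active = growth inhibition above a set limit, 3 SD over mean compound inhibition, in both replicates, cut at about 43% in these data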;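 also: modified DeaD lifespan yeast strain shifted to restrictive glucose medium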); conditions: OD615, 48 h, at 10 µM, stronger effect = higher value
[11] = viability gain of MRP-1-high H69AR cells under doxorubicin, pilot screen, MRP-1 activator project, CellTiter-Glo, duplicate (AID 807;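 active = viability increase at or above a cutoff of the median across tested compounds plus 3 SD, cut at about 8.5% in these data, passing the limit was not always enough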;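 also: compound pretreatment 18-22 h then 72 h combined with doxorubicin; 0% = doxorubicin alone and 100% = vehicle without doxorubicin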); conditions: H69AR viability with doxorubicin, CellTiter-Glo luminescence; at 10 µM; stronger effect = higher value
[12] = growth suppression of beta-catenin knockout HCT116, pilot screen, human colon tumor cells (AID 823;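 active = cell viability at or below a set limit in both duplicate runs, the limit being the all-compound median minus 4 SD, cut at about 23% in these data, passing the limit was not always enough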;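 also: 0% = wells killed by 20 µM Hyamine and 100% = untreated DMSO cell wells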); conditions: CellTiter-Glo, 60 h, at 10 µM, stronger effect = lower value
[13] = growth suppression of PTEN-deleted HCT116, pilot screen, cell-based, HCT116 clonal line, CellTiter-Glo (AID 824;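 active = viability at or below 27.92% in each of two runs, the all-compound median minus 4 SD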;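 also: 0% = 20 µM Hyamine control and 100% = vehicle cell control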); conditions: 60 h, at 10 µM, stronger effect = lower value
[14] = inhibitors of the yeast RAM network, pilot screen, dse1pr::URA3 reporter, 5-FOA selection (AID 869;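 active = inhibition over a set limit, the all-compound mean plus 3 SD, in both replicate runs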;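 also: 0% = DMSO wells with no growth and 100% = 10 µM 1-NA-PP1 with full growth; RAM network block rescues cells from 5-FOA so hits raise OD615 growth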); conditions: S. cerevisiae dse1pr::URA3 5-FOA growth, OD615, 2 d; at 10 µM; stronger effect = higher value; strain carries analog-sensitive mutant Cbk1 kinase
[15] = RAM signaling pathway blockade in yeast – S. cerevisiae, Pdr1DBD-CYC8 efflux-inhibited sensitized strain, primary screen (AID 1298;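 active = RAM network inhibition above 8.4% in each of two replicates, 3 SD over the compound average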;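 also: 0% = DMSO untreated cells without growth and 100% = 10 µM 1-NA-PP1 full growth; higher means more yeast growth rescued from 5-FOA killing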); conditions: S. cerevisiae cbk1-as DSE1-URA3 strain, 5-FOA growth OD615, 2 d; at 50 µM; stronger effect = higher value
[16] = H69AR cells + 2 uM doxorubicin, measured here: viability with 2 uM doxorubicin, stronger effect = lower value
[17] = H69AR cells, compound alone cytotoxicity

SMILES	viability [1] [%]	Her2 level [2]	viability [3]	viability [4]	viability [5]	differential viability (reversal) ([6]; H69AR cells + 2 uM doxorubicin)	viability [6, 16] [%]	viability [6, 17] [%]	inhibition [7]	inhibition [8]	growth inhibition [9]	growth inhibition [10]	viability increase [11]	viability [12]	viability [13]	inhibition [14]	RAM network inhibition [15]
COc1cccc(-c2nc(CS(=O)(=O)CC(=O)N3CCc4ccccc4C3)c(C)o2)c1	93.5	86.5% (inactive)	93.5% (inactive)	93.3% (inactive)	89.1% (inactive)	6% (inactive)	83.1	89.1	-0.67% (inactive)	0.98% (inactive)	2.52% (inactive)	8.9% (inactive)	-2.85% (inactive)	75.5% (inactive)	73.7% (inactive)	1.68% (inactive)	6.29% (inactive)
O=C(O)c1ccccc1S(=O)(=O)NCC(O)COc1ccc(Br)cc1 (stereo not given)	102	84.5% (inactive)	102% (inactive)	119% (inactive)	99.9% (inactive)	6.29% (inactive)	93.6	99.9	-2.47% (inactive)	-1.17% (inactive)	-17.1% (inactive)	-22.2% (inactive)	0.84% (inactive)	97.9% (inactive)	100% (inactive)	1.09% (inactive)	7.5% (inactive)
O=C(COC(=O)C1CC2C=CC1C2)Nc1ccc2c(c1)OC(F)(F)O2 (stereo not given)	119	89.5% (inactive)	119% (inactive)	84.2% (inactive)	94.3% (inactive)	-1.17% (inactive)	95.5	94.3	-1.95% (inactive)	-0.49% (inactive)	-9.33% (inactive)	3.8% (inactive)	3.74% (inactive)	89.2% (inactive)	96.2% (inactive)	1.08% (inactive)	-2.17% (inactive)
CS(=O)(=O)NCCSCc1c(F)cccc1Cl	89.5	107% (inactive)	89.5% (inactive)	100% (inactive)	102% (inactive)	12.5% (inactive)	89.7	102	0.4% (inactive)	-8.06% (inactive)	-2.46% (inactive)	-2.41% (inactive)	0.04% (inactive)	96.2% (inactive)	91.9% (inactive)	1.1% (inactive)	1.27% (inactive)
Cc1noc(/C=C/N(C)C)c1S(=O)(=O)N1CCCC(C(=O)N2CCc3ccccc32)C1 (stereo not given)	104	99% (inactive)	104% (inactive)	86.3% (inactive)	89.2% (inactive)	-5.5% (inactive)	94.7	89.2	-5.2% (inactive)	-0.33% (inactive)	5.67% (inactive)	-0.63% (inactive)	-0.98% (inactive)	103% (inactive)	109% (inactive)	1.35% (inactive)	4.08% (inactive)
Cc1c(C(=O)OC2CCC(C)CC2)[nH]c2c1C(=O)CCC2 (stereo not given)	69.5	78% (inactive)	69.5% (inactive)	87.6% (inactive)	86.8% (inactive)	-4.38% (inactive)	91.2	86.8	5.07% (inactive)	1.97% (inactive)	-11.8% (inactive)	-6.09% (inactive)	2.52% (inactive)	97.7% (inactive)	92.9% (inactive)	1.67% (inactive)	3.39% (inactive)
Nc1nc(N2CCCCC2)nc(N(c2ccccc2)c2ccccc2)n1	107	104% (inactive)	107% (inactive)	69.3% (inactive)	70.6% (inactive)	-4.36% (inactive)	75	70.6	-5.2% (inactive)	-2.33% (inactive)	-12.8% (inactive)	8% (inactive)	-1.3% (inactive)	89.5% (inactive)	87.1% (inactive)	0.36% (inactive)	1.36% (inactive)
CC(=O)c1ccc(OCC(O)CN2CCN(CCO)CC2)cc1 (stereo not given)	116	112% (inactive)	116% (inactive)	99.2% (inactive)	96.3% (inactive)	-3.92% (inactive)	100	96.3	-5.73% (inactive)	2.33% (inactive)	-1.98% (inactive)	4.8% (inactive)	1.18% (inactive)	99% (inactive)	101% (inactive)	1.13% (inactive)	1.57% (inactive)
CCCCc1nc2ccccc2n2cc3c(=O)n(C)c(=O)n(C)c3c12	86	86% (inactive)	86% (inactive)	106% (inactive)	89.6% (inactive)	4.81% (inactive)	84.8	89.6	0% (inactive)	2.17% (inactive)	-9.65% (inactive)	-16.2% (inactive)	-4.07% (inactive)	95.8% (inactive)	89.2% (inactive)	1.36% (inactive)	0.47% (inactive)
CCOCC(=O)Nc1nc2c(s1)C(=O)CC(C)(C)C2	80.5	108% (inactive)	80.5% (inactive)	97% (inactive)	83.7% (inactive)	-6.59% (inactive)	90.3	83.7	-7.73% (inactive)	1.5% (inactive)	-16.7% (inactive)	-21% (inactive)	-2.68% (inactive)	97.3% (inactive)	93% (inactive)	2.79% (inactive)	0.05% (inactive)
